Assay results: the supplement of paper PMC3724861
The entries come from a sample that favours hits as a whole. The true hit rate is not given. Values without a mark were called inactive.

system: T1, Caupolican (Caup) homeodomain DNA-binding domain; assay: PBM E-score (8-mer, recovered from the published 9-mer minima) (E-score (dimensionless, -0.5 to 0.5)); Drosophila protein; higher = stronger relative binding preference, active = 0.31 or more
T1 sequence: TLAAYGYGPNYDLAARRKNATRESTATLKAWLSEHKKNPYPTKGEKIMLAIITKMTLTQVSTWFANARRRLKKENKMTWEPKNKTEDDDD
Procedure, shortened: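 An enrichment score, with higher meaning stronger, expresses relative binding preference for each short DNA word. The protein used was Caup's homeodomain DNA-binding domain (residues 214-303), produced by in vitro transcription and translation and tested at 100 nM on custom-designed protein binding microarrays. The 8-mer values were recovered from published 9-mer scores, each equal to the lower of its two constituent 8-mer scores.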

Sequence	PBM E-score
ATATACAC	0.348 (active)
CGATCATA	0.0822
ATGTAAGA	0.332 (active)
CACATGAG	0.0472
ACAAGGTC	0.298
GACACATA	0.264
ATCGGTAC	0.0373
CGCATTGA	-0.0262
CCTTGTAC	0.399 (active)
CTGGTACC	0.0519
CATTTCAA	0.154
GTGTTAGA	0.224
ATACAATA	0.26
AACATATG	≥ 0.356 (active)
ATACATAT	0.344 (active)
TCATGCCA	0.0318
AACAAACC	0.161
ATTGTTGA	0.279
ATTGGGAG	-0.0672
CTACACGA	0.295
GGTGTTAA	0.18
ACTAGATG	0.121
AATATACC	0.13

Sequence	PBM E-score
AACATAAT	≥ 0.327 (active)
CAATTACA	0.334 (active)
ACTAGAAG	0.00911
ACGTACCT	0.0612
CGAACCCC	-0.249
AAAACACT	0.0862
CACATATA	0.251
TATCGCAA	0.0789
ATTTACAC	0.259
AAAGTATT	0.131
GTGTAATA	0.315 (active)
ACTCAGCA	0.0319
ACATGTAC	≥ 0.48 (active)
CCGCAGCC	-0.25
GTATGATA	0.242
ACGTGTGC	0.0653
ATGTCACA	0.39 (active)
AAGTACTA	0.197
CTGACAAG	0.341 (active)
CTACAACC	0.281
AATGTACG	0.153
AAGGGCGC	-0.172
ATGCTGGG	-0.069

Sequence	PBM E-score
AACACGGC	0.166
AACAACGC	0.182
CTCGTGTA	0.27
CTGTTACA	0.33 (active)
CATATCAG	0.0708
ACTAGAGC	-0.0268
ATGTGTAC	0.348 (active)
ATTCATGG	-0.039
AATTAGAC	0.132
ATAGTCGG	-0.0656
CCCTGCGG	-0.29
CTGACAAC	0.281
CTGTTAAC	0.117
GTGTAACA	0.397 (active)
GGGATTGA	-0.0471
CACGTGTC	0.266
GCCTTGCA	-0.0717
ATGTTGTC	0.424 (active)
GATTCGGC	-0.0366
GCAACTAC	0.0804
CAGGGCTA	-0.125
AAAACGTG	0.0311
GGCCGCGA	-0.26

Sequence	PBM E-score
AAACTCGA	0.0205
CCCTAGAA	-0.0811
ATCAGCTC	0.00528
CTATGCTC	0.0374
CCTCTGGA	-0.169
CATGTCAG	0.413 (active)
AGCAACGA	0.0654
GATTTTAC	0.156
CTTGTCCC	0.186
GTTGTAGA	0.291
CTGTAAAC	0.18
CCGCGTCA	-0.126
AACACGCT	0.267
GATAACAA	0.32 (active)
ACTCTGCG	-0.03
ACAGTACA	0.331 (active)
AACACAAG	0.228
AAGTGTAC	0.304
CAAAGCGC	-0.207
GTGTGAAC	0.0865
AAAGCTCG	-0.0924
CACATGCC	0.0641
AGTACACC	0.265

Sequence	PBM E-score
AACACACT	0.256
CATGTTCG	0.399 (active)
ATCGTACC	-0.0488
ATTCAGTG	0.034
TGACAAAA	0.186
TATATATA	0.216
ATCCAATC	0.102
GTCTTGTA	0.352 (active)
AAGGTCTC	-0.0943
ATATGTAC	0.387 (active)
ACGGCAGT	-0.0873
AAACAACA	0.363 (active)
ATTACAGA	0.208
GTTACGGA	0.0254
CTGTTAAA	0.108
ACATATTG	0.26
ATACGATA	0.186
CGAACACA	0.167
AAAATGTC	0.217
AGGTTGTG	0.133
CATGTAAC	0.431 (active)
CATTTCTA	0.102
GAGGTTGC	-0.184
